High-throughput results as filed in PubChem.
Chronic BCR inh: inhibitors of chronic active B-cell receptor signaling. ABC-DLBCL IkBa-CBG/CBR reporter, luminescence ratio, 4 h. 0.05% of 340,000 active. Potency, µM (highest dose often 46.1 µM), inactives show at the top dose activity change, negative = inhibition, actives largely listed as inhibitors. AID 493014; active means well fitted inhibition curve with a large enough effect in the signal ratio, with a control signal flat, not every such curve was filed as active; inconclusive means small, poorly fitted or top-dose-only effect, or effect the other way, or a change in a side signal; the % refers to the signal ratio;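 further: potency means the concentration at half of the fitted maximal effect; plate controls were basal doxycycline-induced cells for no effect and cells given 10 µM MG132 for full effect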
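Cell line TMD8 (human ABC DLBCL), stably expressing tet-inducible CBG68-IkBa fusion and CBR; IMDM/0.5% FBS; cpd up to 46 uM; dox induction, 4 h, 37C/5% CO2; dual luminescence; green/red ratio; MG132 control.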
SW480 rereplic: inducers of DNA re-replication in SW480 colon cancer cells | SW480 DNA re-replication, Hoechst DNA content imaging, 48 h | Potency, µM (highest dose often 46.1 µM), inactives show at the top dose re-replication activation, hits mostly activators | 1.8% of 340,000 active | AID 624297; further: potency means the concentration at half of the fitted maximal effect; % of control where 0% means no effect; nearly all actives have a fitted effect of over 55% in size
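Quantitative HTS format with DMSO vehicle controls; 48 hr drug incubation at 37 C, then 40 min Hoechst staining and scanning imager measurement at 405 nm excitation.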
MCF10A rereplic: DNA re-replication induction in MCF 10a cells; MCF 10A DNA re-replication, Hoechst nuclear intensity, 48 h; Potency, µM (titrated, usually from 46.1 µM), inactives show at the top dose activity, positive = re-replication, usual class: activators; 2.9% of 350,000 active; AID 624296; further: potency means the concentration at half of the fitted maximal effect; % of control where 0% means no effect; nearly all actives have a fitted effect of over 50% in size
TDP1 cell noCPT: qHTS for Inhibitors of human tyrosyl-DNA phosphodiesterase 1 (TDP1): qHTS in cells in absence of CPT | Potency, µM (highest dose often 46.2 µM), for inactives: at the highest dose activity change, negative = growth inhibition, most hits filed as inhibitors | 15% of 420,000 active | DT40 Tdp1-/- hTDP1 cells, no CPT, ATP luminescence, 48 h; further: potency means the concentration at half of the fitted maximal effect; on the % scale 0 is the no-effect control and ±100 the full control effect; nearly all actives have a fitted effect of over 55% in size
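Cells were dispensed at 400 per well, compounds added by pin tool, plates incubated ≥48 hr at 37 °C, then CellTiter-Glo added for 30 min at room temperature before luminescence reading. Line: DT40 Tdp1-/- complemented with hTDP1; camptothecin omitted.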
IL-1B inflam inh: inhibitors of inflammasome signaling (IL-1 beta secretion) | activity change, % at 57.5 µM | THP-1 LPS/ATP IL-1B secretion, AlphaLISA, 16 h; stronger effect = lower value | 4.7% of 360,000 active; in the data active means activity change below about -50%; inconclusive means mostly about -30% to -49%; further: on the % scale 0 is the no-effect control and ±100 the full control effect
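Secreted IL-1B measured by AlphaLISA bead assay after 16 h compound exposure of THP-1 cells; compounds (final up to 57.5 uM) added 1 h before LPS (250 ng/mL) and ATP (1.25 mM) stimulation; lower signal means less secretion.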
TDP1 cell CPT: growth inhibition of DT40 Tdp1-/-;hTDP1 cells with camptothecin (screen for TDP1 inhibitors); chicken DT40 Tdp1-/-;hTDP1 cells + 20 nM CPT, ATP luminescence, 48 h; Potency, µM (titrated, usually from 46.2 µM), inactives show top-dose activity change, negative = growth inhibition, actives largely listed as inhibitors; 12% of 420,000 active; AID 686979; further: potency means the concentration at half of the fitted maximal effect; on the % scale 0 is the no-effect control and ±100 the full control effect; nearly all actives have a fitted effect of over 55% in size
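Cell growth measured by CellTiter-Glo luminescence after a minimum 48 h, 37 C compound exposure with 20 nM CPT in Tdp1-knockout DT40 cells stably expressing hTDP1, seeded 400/well; qHTS titration format.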
The depositor's hits bear a star; i = inactive; ? = inconclusive; · = not tested or not shown; [ ] = remark or other dose. A selection: hits, their analogues and other compounds. The true share with any hit is near 19%. Unless noted, the call rests on the fitted dose curve; in most records, active means well fitted curve in the direction sought with a large enough effect; inconclusive means small, poorly fitted or top-dose-only effect, or another doubt; inactive means no such curve, though single readings can be large; an effect the other way counts as inactive or inconclusive.

SMILES | Chronic BCR inh | SW480 rereplic | MCF10A rereplic | TDP1 cell noCPT | IL-1B inflam inh | TDP1 cell CPT
Cc1cc(C)cc(N2C(=O)CC(c3ccc(C(F)(F)F)cc3)C3=C2COC3=O)c1 (centres undefined) | · | · | · | 3% | · | 5%
O=c1c(-c2cc3ccccc3o2)[n+]([O-])c2ccccc2n1OCc1ccccn1 | 0% | 2% | ? | 15µM* | 0 | ?
Cc1cc2c(c(-c3nc4ccccc4s3)c1)OC(CNC(=O)CCc1cccnc1)C2 (centres undefined) | · | · | · | 0.13µM* | · | 0.12µM*
N/C(=C\c1ccccc1)c1ccncc1 | · | · | · | ? | · | -2%
OC1(c2ccc(OC(F)F)cc2)CSC(=Nc2cccnc2)N1C1CC1 (centres undefined) | -1% | 4% | ? | 16µM* | ? | 21µM*
COc1ccc(S(=O)(=O)N2CCC3(CC2)OCCN3S(=O)(=O)c2c(C)cc(C)cc2C)cc1 | -1% | 4% | -2% | 8.2µM* | -5 | 13µM*
C[C@H](CO)N1C[C@H](C)[C@@H](CN(C)C(=O)Nc2ccc(C(F)(F)F)cc2)Oc2c(NC(=O)Nc3ccccc3)cccc2C1=O | ? | 18% | ? | ? | -58* | ?
CCOC(=O)C1CCN(C(=O)CN2C(=O)CSc3ccc(S(=O)(=O)N4CCOCC4)cc32)CC1 | 0% | -27% | 1% | 13% | -6 | -6%
O=C1c2ccccc2C(=O)N1c1cccc(O)c1 | · | · | · | 2% | · | -1%
CSc1ncc(C(=O)Nc2ccccc2F)c(-c2ccccc2)n1 | 2% | 0% | -3% | 0% | 0 | -9%
CC(C(=O)NC1CCCC1)N(C(=O)Cn1nnc(-c2ccc(F)cc2)n1)c1ccccc1F (centres undefined) | ? | -18% | 19% | 23µM* | -66* | 23µM*
O=C(NCCOCCn1c(=O)oc2ccccc21)Nc1cccc(Cl)c1 | · | · | · | 8.2µM* | · | 7.3µM*
COc1cc(C)ccc1OCCCn1c(-c2ccc(Cl)cc2)nc2ccccc2c1=O | · | · | · | -14% | · | -16%
COc1ccc(Cn2c(=O)[nH]c3cc(C(=O)N4CCN(c5cc(Cl)ccc5C)CC4)ccc3c2=O)cc1 | · | · | · | 15µM* | · | 15µM*
Cc1ccccc1OCC(=O)NCC(C)NC(=O)COc1ccccc1C (centres undefined) | · | · | · | -23% | · | -9%
Cc1ccc(C)c(OCCNc2ncccc2[N+](=O)[O-])c1 | 2% | 18% | -3% | ? | 0 | ?
CC(=O)NC12CC3CC(C1)CC(C(=O)N1CCN(S(=O)(=O)c4ccccc4C#N)CC1)(C3)C2 | · | -130% | ? | -15% | 8 | -5%
CCCC(O)(c1ccc(Br)cc1)C(CN1CCOCC1)c1ccc(Cl)cc1 (centres undefined) | ? | ? | ? | ? | -84* | ?
O=C(Cn1c(=O)c(CNc2ccccc2)cc2cc3c(cc21)OCCO3)Nc1ccccc1Cl | · | · | · | ? | · | -121%
CC(C)(C)c1ccc(S(=O)(=O)N2CCC(O)(c3ccc(Cl)cc3)CC2)cc1 | ? | -29% | ? | 18µM* | -11 | ?
COc1ccc(S(=O)(=O)c2c(Nc3c(C)cccc3C)sc(C(=O)c3ccc4c(c3)OCO4)c2N)cc1 | · | · | · | 2.9µM* | · | 5.2µM*
COc1ccc(-c2ccc(-c3cc(=O)oc4cc(OC)c(OC)c(OC)c34)cc2)cc1 | 5% | 0% | 1% | -26% | 40 | -1%
O=C(NCc1ccco1)c1ccc(COc2cccc3ccccc23)cc1 | ? | ? | -6% | -16% | -60* | -6%
COc1ccccc1NS(=O)(=O)c1cc(NC(=O)c2ccncc2)ccc1N1CCCC1 | ? | -1% | ? | 21µM* | -25 | ?
c1cc(-c2ccc(N3CCOCC3)cc2)n2cnnc2c1 | · | · | · | ? | 43 | 1%
SMILES | Chronic BCR inh | SW480 rereplic | MCF10A rereplic | TDP1 cell noCPT | IL-1B inflam inh | TDP1 cell CPT
NC(N)=Nc1ccc(/C=C2\C=Cc3ccccc32)cc1 | · | · | · | 13µM* | · | 11µM*
O=C(CSc1nc2ccccc2c(=O)n1CC1CCCO1)Nc1ccc(F)cc1 (centres undefined) | ? | -11% | -11% | ? | -25 | ?
CCOc1ccccc1OCC(=O)Nc1cccc(S(=O)(=O)N2CCCCCC2)c1 | ? | 1% | 17% | ? | -14 | ?
Cc1ccc(S(=O)(=O)N(CC2CO2)c2ccccc2[N+](=O)[O-])cc1 (centres undefined) | 6% | 8% | 14% | ? | ? | 12µM*
COc1ccccc1-c1cnc(C(O)c2cccc(F)c2)[nH]1 (centres undefined) | · | · | · | -28% | 32 | -20%
COc1ccccc1C(=O)NCC(=O)N1CCN(c2ncccn2)CC1 | -1% | -14% | -3% | 6% | -14 | 15%
CCc1ccc(NC(=O)CSC2=Nc3ccccc3C3=NC(CC(=O)NC4CCCCC4)C(=O)N23)cc1 (centres undefined) | 12% | · | · | 9.2µM* | · | 12µM*
O=C(CSc1ccccn1)c1ccc2c(c1)OCO2 | ? | -5% | -5% | -18% | 9 | 5%
CC(C)C(=O)C1=Cc2cc([N+](=O)[O-])ccc2OC1N1CCOCC1 (centres undefined) | -8% | -5% | ? | 26µM* | -16 | ?
Cc1ccc(C(=O)N/N=C\c2ccc[nH]2)cn1 | ? | -1% | 15% | 1% | 6 | 3%
CC1=NN(C(=O)Cn2ccc([N+](=O)[O-])n2)C(O)(C(F)(F)F)C1 (centres undefined) | -1% | -191% | 9% | 5.8µM* | i | 5.8µM*
COc1ccc(C2CC(=O)C(C(c3ccc(O)cc3)C3C(=O)CC(c4ccc(OC)cc4)CC3=O)C(=O)C2)cc1 (centres undefined) | 7% | · | · | · | · | ·
Cc1cccc(-n2ncc3c(NCCc4ccc(S(N)(=O)=O)cc4)ncnc32)c1 | ? | 0% | ? | ? | -13 | 29µM*
